Test results from publication PMC13423814.

The substances below were run against CHTOP (UniProt Q9Y3Y2). Conditions: DSSO, in cells.
CHTOP, sequence (Q9Y3Y2 whole entry): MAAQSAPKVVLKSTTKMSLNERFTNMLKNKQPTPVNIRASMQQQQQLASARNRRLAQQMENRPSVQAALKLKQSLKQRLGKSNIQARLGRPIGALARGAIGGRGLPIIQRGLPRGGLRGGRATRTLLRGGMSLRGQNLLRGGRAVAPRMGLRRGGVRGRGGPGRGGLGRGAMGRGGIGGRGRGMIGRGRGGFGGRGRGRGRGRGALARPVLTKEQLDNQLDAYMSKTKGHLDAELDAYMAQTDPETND

DDX39B, Q13838, sequence (Q13838 whole entry): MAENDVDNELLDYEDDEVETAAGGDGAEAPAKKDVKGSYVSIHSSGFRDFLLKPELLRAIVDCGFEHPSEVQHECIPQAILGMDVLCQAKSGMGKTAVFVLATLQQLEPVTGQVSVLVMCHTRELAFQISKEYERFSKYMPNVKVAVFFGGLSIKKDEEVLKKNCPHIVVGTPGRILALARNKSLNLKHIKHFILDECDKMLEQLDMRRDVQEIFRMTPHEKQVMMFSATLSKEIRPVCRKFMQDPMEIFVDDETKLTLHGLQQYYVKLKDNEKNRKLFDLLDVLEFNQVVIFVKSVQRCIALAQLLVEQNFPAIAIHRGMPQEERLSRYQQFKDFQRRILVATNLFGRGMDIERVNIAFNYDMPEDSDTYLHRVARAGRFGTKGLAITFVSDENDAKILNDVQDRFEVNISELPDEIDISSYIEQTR
EIF4A3, P38919, sequence (P38919 whole entry): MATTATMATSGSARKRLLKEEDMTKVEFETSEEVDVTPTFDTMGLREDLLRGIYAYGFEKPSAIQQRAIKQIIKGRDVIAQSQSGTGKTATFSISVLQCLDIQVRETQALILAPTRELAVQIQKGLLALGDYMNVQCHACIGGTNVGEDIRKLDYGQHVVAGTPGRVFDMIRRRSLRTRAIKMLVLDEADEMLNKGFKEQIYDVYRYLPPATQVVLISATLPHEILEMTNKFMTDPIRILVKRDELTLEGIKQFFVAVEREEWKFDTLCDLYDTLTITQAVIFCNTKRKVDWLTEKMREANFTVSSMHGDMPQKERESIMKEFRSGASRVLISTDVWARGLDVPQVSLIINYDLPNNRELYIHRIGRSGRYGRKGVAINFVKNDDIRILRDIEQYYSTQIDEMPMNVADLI
DDX39A, O00148, sequence (O00148 whole entry): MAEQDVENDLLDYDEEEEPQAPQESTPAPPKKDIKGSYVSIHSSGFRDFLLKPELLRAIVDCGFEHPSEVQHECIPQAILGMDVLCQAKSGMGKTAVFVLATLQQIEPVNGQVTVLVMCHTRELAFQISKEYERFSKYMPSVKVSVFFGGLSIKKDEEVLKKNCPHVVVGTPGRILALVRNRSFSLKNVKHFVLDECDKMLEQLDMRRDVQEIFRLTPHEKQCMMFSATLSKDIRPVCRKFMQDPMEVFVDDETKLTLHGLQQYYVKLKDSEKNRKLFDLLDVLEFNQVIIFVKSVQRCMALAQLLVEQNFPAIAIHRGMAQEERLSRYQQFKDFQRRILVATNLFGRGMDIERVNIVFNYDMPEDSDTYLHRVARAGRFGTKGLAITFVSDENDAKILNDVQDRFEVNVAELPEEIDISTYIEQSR

Substance | cross-linked residues
DDX39A, O00148 | K187 - S225
EIF4A3, P38919 | K152 - K81
DDX39B, Q13838 | K188 - K226
